SNCA viab count: GF-AFC viability counterscreen for inhibitors of alpha-synuclein gene (SNCA) expression; HEK-293-SNCA-luc viability, GF-AFC fluorescence, 24 h; Potency, µM (series often up to 57.1 µM), for the others: at the top dose activity change, negative = cytotoxicity, most hits filed as cytotoxic; 150,000 compounds, 0.12% hits; AID 1671193, 2021;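 note: 0% = DMSO-treated cells and -100% = medium-only wells without cells; nearly all actives have a fitted effect of over 30% in size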
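HEK-293-SNCA-luc cells (1500/well) plated 24 h, then exposed 24 h to a dilution series; GF-AFC added 30 min at 37C, fluorescence 405/540 nm; normalised to medium-only and DMSO wells, Hill fit.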
HEK cytotox: Cytotoxic Profiling in HEK 293 Cell Line of Diverse Libraries Using Quantitative High-Throughput Screening; HEK 293 viability, ATP luminescence (CellTiter-Glo), 48-72 h; Potency, µM (top dose mostly 115 µM), for the others: at the top dose activity change, negative = cytotoxicity, usual class: inhibitors; 94,000 compounds, 6.6% hits; AID 1345083, 2018; note: % is set by controls: 0 for no effect and ±100 for the full control effect; nearly all actives have a fitted effect of over 60% in size
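CellTiter-Glo luminescence (cellular ATP) was read after 48 or 72 hr of compound exposure at 37 degree Celsius. Cells were HEK 293 plated at 250 cells/well.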
3T3 cytotox: Cytotoxic Profiling in NIH 3T3 Cell Line of Diverse Libraries Using Quantitative High-Throughput Screening; NIH 3T3 viability, CellTiter-Glo ATP luminescence, 48-72 h; Potency, µM (series often up to 96.7 µM), for the others: top-dose activity change, negative = cytotoxicity, hits mostly inhibitors; 94,000 compounds, 4.3% hits; note: % is set by controls: 0 for no effect and ±100 for the full control effect; nearly all actives have a fitted effect of over 55% in size
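First NIH 3T3 cells are plated at 400 cells/well; next compound is pinned in; then plates incubate 48 or 72 hr at 37 °C; finally CellTiter-Glo is added and luminescence read after 10 min.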
FLuc inh-1: Firefly luciferase inhibition profiling of diverse chemical library using quantitative high-throughput screening | purified P. pyralis luciferase, luminescence, biochemical | Potency, µM (highest dose often 115 µM), hits mostly inhibitors | Luciferin 4-monooxygenase (Photinus pyralis), P08659 | 76,000 compounds, 2.5% hits | AID 1347043, 2019; note: % is set by controls: 0 for no effect and ±100 for the full control effect; nearly all actives have a fitted effect of over 65% in size
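Cell-free enzyme assay, 10nM P. pyralis luciferase, luciferin and ATP each at 10uM. Inhibition profiled over a 6-point titration, read as luminescence.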
SNCA expr inhib: Primary qHTS assay for inhibitors of alpha-synuclein gene (SNCA) expression. HEK-293 SNCA-luciferase knock-in, luminescence, 24 h. Potency, µM (highest dose often 57.2 µM), for inactives: at the highest dose activity change, negative = inhibition, hits mostly inhibitors. 140,000 compounds, 0.17% hits. AID 1671194, 2021;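 note: plate controls were DMSO cells for no effect and cell-free wells for full effect; nearly all actives have a fitted effect of over 45% in size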
hNpr1 antagonist: Natriuretic polypeptide receptor (hNpr1) antagonism - Primary qHTS. Atrial natriuretic peptide receptor 1 (Homo sapiens), P16066. HEK293 hNpr1 GloSensor cGMP, ANP-stimulated luminescence. Potency, µM (top dose mostly 46.3 µM), without a hit: top-dose activity change, negative = inhibition, hits mostly inhibitors. 76,000 compounds, 1.6% hits. AID 1347048, 2019; calls by dose curve; note: % is set by controls: 0 for no effect and ±100 for the full control effect; nearly all actives have a fitted effect of over 60% in size
Target sequence (P16066 whole entry, looked up): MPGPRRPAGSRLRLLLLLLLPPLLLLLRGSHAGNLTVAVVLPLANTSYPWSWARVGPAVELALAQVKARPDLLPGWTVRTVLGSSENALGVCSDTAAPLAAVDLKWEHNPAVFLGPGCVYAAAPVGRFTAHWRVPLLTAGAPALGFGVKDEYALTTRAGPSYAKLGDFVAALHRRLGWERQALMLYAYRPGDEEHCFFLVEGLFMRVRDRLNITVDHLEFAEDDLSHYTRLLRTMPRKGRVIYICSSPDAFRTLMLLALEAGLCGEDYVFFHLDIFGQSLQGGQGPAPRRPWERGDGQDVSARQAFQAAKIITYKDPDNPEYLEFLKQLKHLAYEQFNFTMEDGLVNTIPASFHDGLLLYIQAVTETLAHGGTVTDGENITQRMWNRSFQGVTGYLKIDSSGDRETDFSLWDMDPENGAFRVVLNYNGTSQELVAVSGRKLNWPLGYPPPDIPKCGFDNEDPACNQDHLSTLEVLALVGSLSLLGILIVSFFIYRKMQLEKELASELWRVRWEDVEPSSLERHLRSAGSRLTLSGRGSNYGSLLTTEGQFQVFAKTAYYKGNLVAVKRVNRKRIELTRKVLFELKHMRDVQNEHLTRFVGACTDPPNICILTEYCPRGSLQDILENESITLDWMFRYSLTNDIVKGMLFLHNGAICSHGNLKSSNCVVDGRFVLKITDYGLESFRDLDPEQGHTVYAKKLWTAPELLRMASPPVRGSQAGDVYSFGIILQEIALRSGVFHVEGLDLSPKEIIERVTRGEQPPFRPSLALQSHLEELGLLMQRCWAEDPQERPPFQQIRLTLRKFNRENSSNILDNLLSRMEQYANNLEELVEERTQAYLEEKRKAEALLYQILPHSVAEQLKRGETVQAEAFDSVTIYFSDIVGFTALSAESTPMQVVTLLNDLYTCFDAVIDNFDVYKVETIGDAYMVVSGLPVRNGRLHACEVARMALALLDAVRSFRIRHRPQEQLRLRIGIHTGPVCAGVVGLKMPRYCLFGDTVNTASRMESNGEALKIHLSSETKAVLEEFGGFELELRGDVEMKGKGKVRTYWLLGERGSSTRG
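Compound pre-incubated 30 min at room temperature on GloSensor-loaded HEK293 cells stably carrying hNpr1 and the pGS-40F cGMP biosensor. Stimulation uses hNppA at 0.1 nM final; luminescence is taken at baseline and 20 min post-agonist.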
FLuc SDR no ATP: Firefly luciferase (FLuc-C-HiBiT) SDR gain of signal screen - without ATP. shares compounds with FLuc inh-1. Purified FLuc-C-HiBiT, Nano-Glo HiBiT luminescence, no ATP. Potency, µM (highest dose often 32.7 µM), inactives show top-dose activation (signal gain), hits mostly activators. 1,300 compounds, 7.8% hits. AID 1963318, 2024; note: nearly all actives have a fitted effect of over 55% in size
FLuc SDR ATP: Firefly luciferase (FLuc-C-HiBiT) SDR gain of signal screen - plus ATP | shares compounds with FLuc inh-1 | purified FLuc-C-HiBiT + ATP, HiBiT complementation luminescence | Potency, µM (highest dose often 32.7 µM), without a hit: top-dose activation (gain of signal), usual class: activators | 1,300 compounds, 8.7% hits | AID 1963319, 2024;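 note: signal reports ligand binding via conformational change of the enzyme rather than luciferase catalysis; % of control where 0% means no effect; nearly all actives have a fitted effect of over 55% in size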
FLuc inh-2: Firefly luciferase (FLuc-C-HiBiT) enzymatic inhibition screen - Functional assay; shares compounds with FLuc inh-1; purified FLuc-C-HiBiT enzyme, luciferin luminescence; Potency, µM (titrated, usually from 32.7 µM), for the others: at the top dose activity change, negative = inhibition, hits mostly inhibitors; 1,300 compounds, 42% hits; note: % is set by controls: 0 for no effect and ±100 for the full control effect; nearly all actives have a fitted effect of over 70% in size
* marks the source's active call; other numbers are inactive results; i = inactive; ? = inconclusive; . = not tested or not shown; [ ] = another dose, or the depositor's remark. The list is not random: actives were taken first. Their share in the collection is about 7.2%. Unless noted, calls come from the whole dose curve; as a rule, active = well fitted curve in the direction sought with a large enough effect; inconclusive = small, poorly fitted or top-dose-only effect, or another doubt; inactive = no such curve, though single readings can be large; an effect the other way counts as inactive or inconclusive. Potency is the fitted concentration of half-maximal effect.

SMILES | SNCA viab count | HEK cytotox | 3T3 cytotox | FLuc inh-1 | SNCA expr inhib | hNpr1 antagonist | FLuc SDR no ATP | FLuc SDR ATP | FLuc inh-2
COCCN1C(=O)c2cccn2CC1CNC(=O)c1cccc(C)c1 (configuration not stated) | 5.8% | -13.2% | 3.2% | i | -29.4% | 0.1% | . | . | .
O=C(Nc1ccccc1)C1CCN(C(=O)c2ncn3c2COC(c2ccccc2)C3)CC1 (configuration not stated) | -5.5% | -29.7% | i | 2µM* | 62.7% | ? | 15.5% | 1.57µM* | 1.57µM*
CC(=O)Nc1ccc(CN2C(=O)OC3(CCN(Cc4ccc(C#N)cc4)CC3)C2(C)c2ccccc2)cc1 (configuration not stated) | -18.2% | ? | -27.8% | i | 3.2% | -14.1% | . | . | .
COCCOC(=O)C1=C(C)N=C2SC=C(CC(=O)NC3CC3)N2C1c1ccccc1C (configuration not stated) | -16.5% | -17.9% | -20.8% | i | -11.9% | -16.8% | . | . | .
CC(C)(C)CN1CCNc2cc(Nc3ccccc3)ncc2C1 | -28.4%[87.6 µM] | ? | 50.1µM* | 2.24µM* | -2.9%[87.6 µM] | ? | ? | 16.8%[49.3 µM] | 7.18µM*
Cc1ccc(-c2cc3c(=O)n(CCNC(=O)c4cccc5[nH]ccc45)ccn3n2)cc1C | ? | 35.5µM* | 31.6µM* | 5.62µM* | -15.7% | -15.5% | 22.9% | 15.2% | 7.85µM*
O=C(NCc1ccc2c(c1)OCO2)C1CCN(c2cc(C(F)(F)F)ncn2)CC1 | -6.2% | ? | ? | 10µM* | 4.5% | ? | 15.6% | 17.3% | ?
Cc1ccsc1-c1[nH]nc2ncc(-c3ccnn3C)nc12 | 8.5%[87.6 µM] | -25.0%[230 µM] | ? | i | 13.4%[87.6 µM] | -1.8%[70.6 µM] | . | . | .
CCOc1cccc(CNC(=O)C2CCN(C(=O)c3ncn4c3COC(c3ccccc3)C4)CC2)c1 (configuration not stated) | 2.0% | 12.6% | -2.0% | 14.1µM* | 21.7% | -11.8% | 16.5% | ? | ?
O=C(c1n[nH]c2ccccc12)N1CCCC1c1nc(CCOCC2CC2)no1 (configuration not stated) | 0.2% | -21.3% | -9.3% | i | -21.8% | -0.7% | . | . | .
O=C(Nc1ccc(C(=O)N2CCN(c3ccc(F)cc3)CC2)cc1)c1nsc2ccccc12 | 1.1% | . | . | . | 176.5% | . | . | . | .
C=Cc1ccc(-c2nc3ccc(OC)cc3s2)cc1 | . | . | . | . | . | . | 12.4µM* | ? | 0.442µM*
CCSc1ccc(C(=O)Nc2ccc(-c3nc4ccc(C)cc4s3)cc2)cc1 | 25.9% | . | . | . | 38.7% | . | 14.3% | 8.4% | -4.9%
Cc1ccc(Cl)cc1NC(=O)Cn1nc2c(cc1=O)CCCCC2 | -1.2% | ? | -24.1% | i | -11.0% | 1.0% | . | . | .
O=C(NCc1cc(F)ccc1F)C1CCN(C(=O)c2ncn3c2COC(c2ccccc2)C3)CC1 (configuration not stated) | 16.6% | -10.1% | -7.2% | 2.24µM* | 139.3% | -16.0% | 9.5% | ? | 3.13µM*
CSc1ccc(-c2nc3c([nH]2)CC(C)(C)CNC3=O)cc1 | -20.4% | ? | -24.2% | 12.6µM* | 28.5% | -22.8% | 31.5% | 17.3% | ?
Cc1cccc(CN2CCCC3(CCN(C(=O)c4ccc(=O)[nH]c4)C3)C2=O)c1 (configuration not stated) | 2.4% | -19.3% | -16.9% | i | 4.4% | 8.1% | . | . | .
Cn1cc(-c2cccc(COc3ccc4c(cnn4CC[S+](C)(=O)[O-])c3)c2)cn1 | 0.0%[87.6 µM] | ? | ? | 5.62µM* | 86.1%[87.6 µM] | ? | 24.9%[49.3 µM] | ? | ?
Cc1ccc(S(=O)(=O)N2CCCC(Cn3c(C)nc4cccnc43)C2)cc1C (configuration not stated) | -4.1% | ? | ? | i | -13.7% | ? | . | . | .
CN1CCN(c2cc(=O)c3ccnc(-c4cccc(CO)c4)c3o2)CC1 | -5.6%[87.6 µM] | -6.5%[172 µM] | ? | i | 27.4%[87.6 µM] | -3.5%[70.6 µM] | . | . | .
OC1(CN2CCCN(c3nc4ccccc4s3)CC2)CNCCOC1 (configuration not stated) | 9.1% | ? | ? | 12.6µM* | 113.4% | 1.6% | 17.3% | 13.6% | -6.7%
CNC(=O)c1cc(C2CC2)nc2onc(C3CCN([S+](=O)([O-])c4c(C)noc4C)C3)c12 (configuration not stated) | . | -5.7% | -8.0% | . | . | . | . | . | .
O=C(C[C@@H]1CCNC[C@@H]1Cc1cc(-c2ccccc2)on1)N1CCCCC1 | 0.6%[87.6 µM] | ? | ? | i | 2.4%[87.6 µM] | -2.0%[70.6 µM] | . | . | .
CN1CCNc2nc(COc3ccccc3OC(F)(F)F)n(Cc3ccccc3)c2C1=O | -3.8% | ? | ? | i | 9.4% | -14.6% | . | . | .
CCN(CC)c1cc(CCC(=O)O)ccn1 | 3.5% | -7.4% | 1.3% | 6.31µM* | 6.3% | -26.7% | 13.3% | 1.57µM* | 1.4µM*
O=C(NCc1ccc(F)cc1F)C1CCN(C(=O)c2ncn3c2COC(c2ccc(F)cc2)C3)CC1 (configuration not stated) | -5.2% | -8.8% | -17.2% | ? | -15.5% | -12.1% | . | . | .
COc1ccc(C(=O)N2CCc3nc(C4CC4)nc(-c4ccc(OC)cc4)c3C2)cc1 | -21.3% | -25.9% | ? | . | -13.3% | . | . | . | .
CCCc1noc(-c2nnn3c2COC(c2ccc(OC)cc2)C3)n1 (configuration not stated) | 6.1% | -8.9% | -14.6% | i | -0.3% | -30.4% | . | . | .
CNc1ccc2cc(-c3nc4ccc(C(=O)O)cc4s3)ccc2c1 | . | . | . | . | . | . | 1.11µM* | 0.014µM* | 0.007µM*
O=C1NCC(=O)N2CCN(C(=O)c3cnnn3-c3ccccc3)CC12 (configuration not stated) | -5.3% | 0.6% | -4.3% | i | -12.1% | -2.7% | . | . | .

Screening results deposited in PubChem by National Center for Advancing Translational Sciences (NCATS).
